Experimental data: the supplement of paper PMC10849652
About 8,800 targets were measured; listed, in parts, are those with a hit and a random draw of the rest. About 0.5% of all pairs of compound and target were hits. Unmarked numbers belong to inactive results.

Assays:
Experiment in all cases: log2 fold change, soluble protein after heating vs DMSO (PISA); higher = thermal stabilisation; K562 lysate, 10 uM; active = over 0.2 and 3.5 SD of the protein, either way, in both replicates (recomputed)
lapatinib = compound: CS(=O)(=O)CCNCc1ccc(-c2ccc3ncnc(Nc4ccc(OCc5cccc(F)c5)c(Cl)c4)c3c2)o1 [lapatinib]
How it was run: (§1)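 Following dounce homogenisation of K562 pellets in PBS pH 7.4 with 1 mM MgCl2, crude extract at 1 mg/mL protein was incubated for 30 min with 10 μM compound. Aliquots were then heated for 3 min over 48°C-58°C and pooled, NP-40 was added to 0.5% at 4°C, and soluble protein was recovered as the supernatant at 21,000xg for 90 min. Channel-sum-equalised TMTpro 16plex LC-MS/MS quantified this protein. Each value, from duplicates, is a log-two fold change in thermal stability relative to solvent controls.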

pictilisib = compound: CS(=O)(=O)N1CCN(Cc2cc3nc(-c4cccc5[nH]ncc45)nc(N4CCOCC4)c3s2)CC1 [pictilisib]
How it was run: as §1

crizotinib = compound: C[C@@H](Oc1cc(-c2cnn(C3CCNCC3)c2)cnc1N)c1c(Cl)ccc(F)c1Cl [crizotinib]
How it was run: as §1

[1] = compound: C[C@H](C1=CC=C(C=C1)C(=O)NC2=C3C=CNC3=NC=C2)N
How it was run: as §1

duvelisib = compound: C[C@H](Nc1ncnc2nc[nH]c12)c1cc2cccc(Cl)c2c(=O)n1-c1ccccc1 [duvelisib]
How it was run: as §1

gandotinib = compound: Cc1cc(Nc2cc(CN3CCOCC3)c3nc(C)c(Cc4ccc(Cl)cc4F)n3n2)n[nH]1 [gandotinib]
How it was run: as §1

tozasertib = compound: Cc1cc(Nc2cc(N3CCN(C)CC3)nc(Sc3ccc(NC(=O)C4CC4)cc3)n2)n[nH]1 [tozasertib]
How it was run: as §1

doramapimod = compound: Cc1ccc(-n2nc(C(C)(C)C)cc2NC(=O)Nc2ccc(OCCN3CCOCC3)c3ccccc23)cc1 [doramapimod]
How it was run: as §1

bafetinib = compound: Cc1ccc(NC(=O)c2ccc(CN3CC[C@H](N(C)C)C3)c(C(F)(F)F)c2)cc1Nc1nccc(-c2cncnc2)n1 [bafetinib]
How it was run: as §1

[2] = compound: Cc1cccc(CC(=O)N2CCc3c2ccc(-c2cn(C)c4ncnc(N)c24)c3F)n1
How it was run: as §1

Chain of UniProt P34949 (P34949 whole entry, looked up): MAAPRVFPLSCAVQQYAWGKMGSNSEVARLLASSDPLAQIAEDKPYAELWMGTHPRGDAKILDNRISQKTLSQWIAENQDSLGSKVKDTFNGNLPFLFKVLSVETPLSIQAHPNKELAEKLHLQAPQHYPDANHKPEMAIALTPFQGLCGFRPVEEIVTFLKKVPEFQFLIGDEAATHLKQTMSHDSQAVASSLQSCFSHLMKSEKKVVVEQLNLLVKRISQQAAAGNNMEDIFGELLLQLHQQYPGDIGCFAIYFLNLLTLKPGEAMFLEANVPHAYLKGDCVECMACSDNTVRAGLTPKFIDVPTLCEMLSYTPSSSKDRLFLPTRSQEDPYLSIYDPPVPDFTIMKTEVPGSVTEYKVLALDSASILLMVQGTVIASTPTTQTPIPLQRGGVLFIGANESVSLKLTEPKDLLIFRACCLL
Chain of UniProt Q86V48 (Q86V48 whole entry, looked up): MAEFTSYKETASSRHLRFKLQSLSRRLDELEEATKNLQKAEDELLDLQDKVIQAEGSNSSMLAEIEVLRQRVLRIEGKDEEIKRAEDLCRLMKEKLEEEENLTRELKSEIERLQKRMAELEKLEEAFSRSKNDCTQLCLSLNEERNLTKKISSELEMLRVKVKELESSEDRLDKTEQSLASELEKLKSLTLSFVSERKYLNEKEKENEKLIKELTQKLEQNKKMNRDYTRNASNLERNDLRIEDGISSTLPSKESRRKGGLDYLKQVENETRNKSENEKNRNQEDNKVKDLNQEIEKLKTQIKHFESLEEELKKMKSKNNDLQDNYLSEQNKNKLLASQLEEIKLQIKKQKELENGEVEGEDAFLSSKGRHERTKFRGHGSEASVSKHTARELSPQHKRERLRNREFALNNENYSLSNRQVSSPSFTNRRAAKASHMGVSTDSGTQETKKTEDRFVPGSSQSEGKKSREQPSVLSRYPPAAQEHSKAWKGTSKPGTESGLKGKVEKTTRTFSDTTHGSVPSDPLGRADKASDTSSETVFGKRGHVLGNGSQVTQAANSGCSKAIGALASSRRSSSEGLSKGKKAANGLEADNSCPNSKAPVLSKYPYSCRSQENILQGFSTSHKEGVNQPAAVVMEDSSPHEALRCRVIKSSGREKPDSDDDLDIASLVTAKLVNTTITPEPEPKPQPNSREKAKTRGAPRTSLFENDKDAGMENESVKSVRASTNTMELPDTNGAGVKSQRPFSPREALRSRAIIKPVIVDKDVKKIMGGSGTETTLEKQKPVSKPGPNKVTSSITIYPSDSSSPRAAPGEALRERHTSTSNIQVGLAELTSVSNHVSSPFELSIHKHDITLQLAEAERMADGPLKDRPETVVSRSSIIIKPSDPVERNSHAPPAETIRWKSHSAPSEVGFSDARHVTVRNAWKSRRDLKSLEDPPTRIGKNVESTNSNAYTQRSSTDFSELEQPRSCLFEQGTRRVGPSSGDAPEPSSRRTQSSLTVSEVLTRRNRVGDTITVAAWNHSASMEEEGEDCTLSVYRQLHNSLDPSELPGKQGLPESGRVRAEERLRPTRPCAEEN
Chain of UniProt Q8IVT5 (Q8IVT5 whole entry, looked up): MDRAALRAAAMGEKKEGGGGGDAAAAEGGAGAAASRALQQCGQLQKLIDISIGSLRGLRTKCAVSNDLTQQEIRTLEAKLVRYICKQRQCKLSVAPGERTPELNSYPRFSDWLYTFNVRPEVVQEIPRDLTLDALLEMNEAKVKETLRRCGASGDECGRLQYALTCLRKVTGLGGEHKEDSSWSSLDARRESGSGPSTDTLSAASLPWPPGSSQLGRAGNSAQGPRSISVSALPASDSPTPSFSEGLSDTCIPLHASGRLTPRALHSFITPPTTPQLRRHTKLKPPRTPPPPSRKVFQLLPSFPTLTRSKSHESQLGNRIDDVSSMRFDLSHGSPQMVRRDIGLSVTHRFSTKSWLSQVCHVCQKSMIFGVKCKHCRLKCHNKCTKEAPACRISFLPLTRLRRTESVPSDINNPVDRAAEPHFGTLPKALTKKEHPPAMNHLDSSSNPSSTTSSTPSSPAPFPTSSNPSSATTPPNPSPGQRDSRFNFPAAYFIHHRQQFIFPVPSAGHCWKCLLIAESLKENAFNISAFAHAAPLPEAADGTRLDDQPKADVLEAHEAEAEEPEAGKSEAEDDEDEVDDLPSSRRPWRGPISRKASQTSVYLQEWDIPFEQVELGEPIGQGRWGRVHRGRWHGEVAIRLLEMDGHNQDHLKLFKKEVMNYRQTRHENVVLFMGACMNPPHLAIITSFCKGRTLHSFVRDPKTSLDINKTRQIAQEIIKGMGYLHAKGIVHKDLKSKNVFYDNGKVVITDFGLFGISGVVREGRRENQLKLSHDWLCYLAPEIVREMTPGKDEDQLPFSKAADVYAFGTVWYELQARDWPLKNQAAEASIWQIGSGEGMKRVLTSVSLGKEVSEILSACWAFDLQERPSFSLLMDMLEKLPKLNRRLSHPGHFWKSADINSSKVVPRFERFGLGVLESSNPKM
Chain of UniProt Q96T76 (Q96T76 whole entry, looked up): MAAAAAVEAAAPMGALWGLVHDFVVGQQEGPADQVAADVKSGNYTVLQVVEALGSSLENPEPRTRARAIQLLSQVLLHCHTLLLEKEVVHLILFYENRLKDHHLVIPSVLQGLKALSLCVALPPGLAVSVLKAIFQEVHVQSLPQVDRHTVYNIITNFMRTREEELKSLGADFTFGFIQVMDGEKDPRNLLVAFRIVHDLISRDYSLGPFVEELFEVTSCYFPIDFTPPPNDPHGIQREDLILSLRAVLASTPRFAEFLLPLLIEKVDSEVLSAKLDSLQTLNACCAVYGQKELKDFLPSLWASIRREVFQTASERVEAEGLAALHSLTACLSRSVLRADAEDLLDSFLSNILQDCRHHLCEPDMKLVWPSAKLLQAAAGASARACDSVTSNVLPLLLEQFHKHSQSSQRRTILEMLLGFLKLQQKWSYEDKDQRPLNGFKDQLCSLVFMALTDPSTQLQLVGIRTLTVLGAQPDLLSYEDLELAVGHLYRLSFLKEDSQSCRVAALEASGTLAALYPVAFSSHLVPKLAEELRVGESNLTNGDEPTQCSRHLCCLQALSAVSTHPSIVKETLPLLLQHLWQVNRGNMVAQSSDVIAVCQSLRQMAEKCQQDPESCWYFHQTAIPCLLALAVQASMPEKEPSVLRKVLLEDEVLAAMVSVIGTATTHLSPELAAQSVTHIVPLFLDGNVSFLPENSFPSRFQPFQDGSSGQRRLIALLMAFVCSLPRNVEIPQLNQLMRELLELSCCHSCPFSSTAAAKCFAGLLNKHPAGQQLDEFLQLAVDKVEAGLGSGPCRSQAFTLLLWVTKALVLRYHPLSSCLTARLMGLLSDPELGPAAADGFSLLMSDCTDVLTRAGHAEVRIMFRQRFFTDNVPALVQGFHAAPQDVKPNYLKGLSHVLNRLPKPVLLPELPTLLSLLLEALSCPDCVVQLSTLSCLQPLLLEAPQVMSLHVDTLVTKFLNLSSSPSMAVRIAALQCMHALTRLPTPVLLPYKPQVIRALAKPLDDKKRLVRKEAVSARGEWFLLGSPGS
Chain of UniProt Q9NS87 (Q9NS87 whole entry, looked up): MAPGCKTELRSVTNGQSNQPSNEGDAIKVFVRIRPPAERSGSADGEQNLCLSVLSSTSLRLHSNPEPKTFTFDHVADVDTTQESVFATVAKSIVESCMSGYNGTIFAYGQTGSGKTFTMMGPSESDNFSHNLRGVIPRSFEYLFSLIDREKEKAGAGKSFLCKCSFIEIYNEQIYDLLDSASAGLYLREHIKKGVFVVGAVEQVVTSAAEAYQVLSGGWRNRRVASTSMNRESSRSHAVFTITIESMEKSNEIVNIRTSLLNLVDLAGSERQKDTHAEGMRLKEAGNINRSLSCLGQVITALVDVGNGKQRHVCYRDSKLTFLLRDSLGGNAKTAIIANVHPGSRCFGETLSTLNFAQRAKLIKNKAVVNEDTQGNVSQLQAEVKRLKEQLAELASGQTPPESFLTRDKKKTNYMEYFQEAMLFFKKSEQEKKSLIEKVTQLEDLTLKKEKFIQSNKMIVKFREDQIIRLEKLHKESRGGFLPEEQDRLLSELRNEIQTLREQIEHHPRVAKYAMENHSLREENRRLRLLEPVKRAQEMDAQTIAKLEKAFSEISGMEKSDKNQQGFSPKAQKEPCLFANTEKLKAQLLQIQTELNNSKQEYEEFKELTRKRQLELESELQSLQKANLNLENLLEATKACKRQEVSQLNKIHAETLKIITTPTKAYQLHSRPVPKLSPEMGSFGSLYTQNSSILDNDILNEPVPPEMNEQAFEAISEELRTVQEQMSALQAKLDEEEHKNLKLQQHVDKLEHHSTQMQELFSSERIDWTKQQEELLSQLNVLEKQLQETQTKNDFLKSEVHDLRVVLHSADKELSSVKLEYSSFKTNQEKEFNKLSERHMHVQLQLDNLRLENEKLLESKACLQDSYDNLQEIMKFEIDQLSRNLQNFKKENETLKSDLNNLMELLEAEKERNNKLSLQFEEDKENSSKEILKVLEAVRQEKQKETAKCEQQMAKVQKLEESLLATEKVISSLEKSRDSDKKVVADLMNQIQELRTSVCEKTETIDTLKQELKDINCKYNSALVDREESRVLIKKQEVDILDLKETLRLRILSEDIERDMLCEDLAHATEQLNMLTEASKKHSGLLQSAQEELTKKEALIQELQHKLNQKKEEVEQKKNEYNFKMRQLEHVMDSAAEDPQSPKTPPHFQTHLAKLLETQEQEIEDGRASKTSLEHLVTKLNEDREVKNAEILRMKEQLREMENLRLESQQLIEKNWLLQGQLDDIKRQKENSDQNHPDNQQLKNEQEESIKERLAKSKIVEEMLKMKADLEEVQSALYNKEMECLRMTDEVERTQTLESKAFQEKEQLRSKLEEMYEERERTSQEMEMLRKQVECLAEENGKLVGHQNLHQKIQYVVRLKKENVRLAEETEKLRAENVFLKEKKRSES

Target	log2 fold change (lapatinib)	log2 fold change (pictilisib)	log2 fold change (crizotinib)	log2 fold change [1]	log2 fold change (duvelisib)	log2 fold change (gandotinib)	log2 fold change (tozasertib)	log2 fold change (doramapimod)	log2 fold change (bafetinib)	log2 fold change [2]
LYN (UniProt P07948)	-0.184	-0.036	0.093	-0.079	-0.042	0.551	0.11	0.026	0.763 (active)	-0.005
MMS19 isoform 8 (UniProt Q96T76)	-0.03	-0.04	-0.074	0.049	-0.003	-0.101	-0.004	0.023	-0.066	0.004
KNL1 (UniProt Q8NG31)	0.007	-0.031	-0.015	-0.011	-0.001	-0.032	-0.027	0.008	-0.017	0.016
KSR1 (UniProt Q8IVT5)	-0.107	0.064	-0.015	0.006	-0.026	-0.087	0.017	-0.065	-0.038	-0.156
MED12 isoform 2 (UniProt Q93074)	0.009	0.017	-0.017	0.002	0	-0.072	-0.033	0.011	-0.012	-0.011
LUZP1 (UniProt Q86V48)	-0.006	-0.02	-0.012	0.008	-0.026	0.036	-0.011	-0.009	-0.034	-0.011
KIFC1 (UniProt Q9BW19)	-0.021	-0.013	-0.019	-0.016	-0.003	-0.05	0.047	0.021	-0.027	0.031
KMT2A isoform 3 (UniProt Q03164)	-0.07	-0.102	-0.033	0.091	0.013	0.013	0.148	0.026	-0.41	0.069
METTL2A (UniProt Q96IZ6)	-0.001	-0.049	-0.026	0.056	0.052	-0.065	0.029	0.035	-0.017	-0.065
MAP7D3 (UniProt Q8IWC1)	0.033	0.01	-0.006	-0.055	-0.068	0.021	0.066	0.065	-0.128	0.06
MARK1 (UniProt Q9P0L2)	0.037	-0.065	-0.175	0.026	-0.002	-0.192	-0.084	0.155	-0.034	0.05
KRR1 (UniProt Q13601)	-0.039	0.03	-0.228	0.05	-0.037	-0.097	-0.038	0.127	-0.039	0.002
MOCS1 isoform 8 (UniProt Q9NZB8)	-0.022	-0.003	-0.046	-0.078	0	0.012	0.11	0.018	-0.032	0.04
LRRC40 (UniProt Q9H9A6)	-0.004	-0.012	-0.007	0.015	-0.025	-0.088	0.014	0.009	-0.028	-0.032
MAPKAPK3 (UniProt Q16644)	0	-0.013	-0.026	0.034	-0.038	-0.044	0.046	-0.025	0.026	-0.014
LYAR (UniProt Q9NX58)	0	0.025	0.005	0.269 (active)	0.017	-0.119	-0.025	-0.017	-0.008	-0.099

Target	log2 fold change (lapatinib)	log2 fold change (pictilisib)	log2 fold change (crizotinib)	log2 fold change [1]	log2 fold change (duvelisib)	log2 fold change (gandotinib)	log2 fold change (tozasertib)	log2 fold change (doramapimod)	log2 fold change (bafetinib)	log2 fold change [2]
MRPL27 (UniProt Q9P0M9)	0.02	0.017	-0.046	0.658 (active)	0.02	-0.249	0.029	0.011	0.012	-0.076
MORF4L1 isoform 2 (UniProt Q9UBU8)	0.024	0.023	0.025	-0.058	0.021	0.037	-0.019	-0.047	-0.01	0.006
KLC1 isoform 6 (UniProt Q07866)	-0.011	-0.001	0	-0.009	-0.031	-0.073	-0.004	0.026	-0.008	0.005
MPZL1 (UniProt O95297)	-0.006	-0.026	0.074	0.132	0.001	-0.009	-0.029	-0.087	-0.027	-0.107
MPI (UniProt P34949)	0.02	-0.017	-0.029	0.174	0.007	-0.055	-0.043	0.032	0.013	-0.014
KLHL36 (UniProt Q8N4N3)	-0.045	-0.006	0.021	-0.075	-0.02	-0.013	0.014	-0.129	0.022	-0.052
LAMP1 (UniProt P11279)	-0.033	-0.014	-0.014	-0.496 (active)	0.005	0.241 (active)	-0.05	-0.044	-0.065	0.172
MAP11 (UniProt Q8WVR3)	-0.047	-0.028	-0.011	-0.102	-0.04	-0.06	-0.024	-0.024	-0.021	0.001
MED25 isoform 3 (UniProt Q71SY5)	0.018	-0.05	-0.05	0.053	0.063	-0.095	-0.109	-0.042	-0.023	-0.052
MAP4 (UniProt E7EVA0)	0.002	-0.054	-0.163	-0.096	0.012	0.007	0.055	0.017	-0.055	0.008
MAP3K4 (UniProt Q9Y6R4)	-0.02	0.009	0.033	0.064	-0.017	0.034	0.092	0.073	-0.031	-0.041
LAS1L (UniProt Q9Y4W2)	-0.004	-0.033	-0.05	-0.051	-0.003	0.017	0.043	0.011	-0.004	0.233 (active)
MCMBP (UniProt Q9BTE3)	0.008	-0.027	-0.032	0.048	0.002	-0.083	-0.007	-0.001	-0.007	-0.048
MLXIP (UniProt Q9HAP2)	-0.009	-0.049	-0.023	-0.052	-0.078	-0.032	0.019	0.009	-0.01	0.043
KIF15 (UniProt Q9NS87)	-0.02	0.006	-0.017	0	-0.002	-0.017	0.008	0.006	-0.025	0.033
